Bioassay records deposited in PubChem by several laboratories.
Mtb bLac sens – beta-lactam sensitization of Mtb H37Rv, H37Rv. 330,000 compounds, 0.27% hits. inhibition, % at 25 µM. M. tuberculosis H37Rv growth with meropenem, percent inhibition; call rule not given here;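 note: growth measured after seven days incubation then overnight dye step; 0% = bacteria only wells and 100% = bacteria with antibiotic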
FBA Mtb inh – Mtb FBA enzyme inhibitors, primary screen, biochemical, fluorescence, strain H37Rv; AID 588726, 2011; Fructose-bisphosphate aldolase (Mycobacterium tuberculosis (strain ATCC 25618 / H37Rv)), …; inhibition, % at 1 µM; 360,000 compounds, 2.3% hits; purified M. tuberculosis FBA, fluorescence read-out;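 note: 0% = vehicle and 100% = reference inhibitor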
Mtb UGM inh – M. tuberculosis UGM enzyme inhibitors, primary screen, biochemical, fluorescence polarization, single point | UDP-galactopyranose mutase (Mycobacterium tuberculosis (strain ATCC 25618 / H37Rv)), … | purified UGM, fluorescence polarization probe displacement | inhibition, % at 10 µM | 320,000 compounds, 0.06% hits | AID 504406, 2011; in the data active = inhibition above about 10%, passing the limit was not always enough; inconclusive = no clear call, values can overlap the other calls
RecA intein inh – Mtb RecA intein splicing inhibitors, primary screen, biochemical, fluorescence, HTS | Protein RecA (Mycobacterium tuberculosis (strain ATCC 25618 / H37Rv)), P9WHJ3 | cell-free RecA intein splicing | inhibition, % (concentration not given with the values) | 290,000 compounds, 0.75% hits; in the data active = inhibition above about 30%; inconclusive = no clear call, values can overlap the other calls;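 note: 0% = vehicle wells and 100% = reference inhibitor control wells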
Rv3671c protease – Rv3671c serine protease inhibitors, primary screen, biochemical, fluorescence polarization, M. tuberculosis H37Rv | inhibition, % at 5.96 µM | AID 2606, 2010 | P9WHR9 | 320,000 compounds, 0.048% hits; in the data active = inhibition above about 38%;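 note: extracellular domain of Rv3671c used as enzyme; 0% = enzyme with DMSO and 100% = no enzyme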
GDH-TPI counter-1 – GDH-TPI coupling enzyme inhibitors, primary screen, artefact control for M. tuberculosis FBA inhibitor project, biochemical, absorbance, full deck | GDH-TPI coupled enzyme counterscreen, NADH absorbance | inhibition, % at 4.8 µM | 360,000 compounds, 1.2% hits | AID 588335, 2011; in the data active = inhibition above about 30%;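 note: 0% = DMSO wells and 100% = wells lacking the enzyme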
Mtb FBA confirm – M. tuberculosis aldolase blockers, biochemical, fluorescence, strain H37Rv, confirmation; purified M. tuberculosis FBA, fluorescence read-out; inhibition, % at 1 µM; 5,600 compounds, 78% hits; shares compounds with FBA Mtb inh;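 note: 0% = vehicle wells and 100% = reference inhibitor wells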
GDH-TPI counter-2 – GDH-TPI coupling enzyme inhibitors, artefact control for M. tuberculosis FBA inhibitor project, biochemical, fluorescence, high throughput | shares compounds with FBA Mtb inh | GDH-TPI coupled enzyme counterscreen | inhibition, % at 1 µM | 5,600 compounds, 81% hits; in the data active = inhibition above about 10%
Starred values were filed as active, the others as inactive; i = inactive; u = inconclusive; x = not tested or not shown; + = active, no number; ! = not active in a repeat. Compounds with a hit are over-represented: about 4% of the library has one in this group of screens. Cut-off read from the data, not from the text of the source, unless noted: active = inhibition above about 27%; inactive = the rest.

SMILES	Mtb bLac sens	FBA Mtb inh	Mtb UGM inh	RecA intein inh	Rv3671c protease	GDH-TPI counter-1	Mtb FBA confirm	GDH-TPI counter-2
C/C(O)=C(/C=NCC(=O)O)C(=O)Nc1nccs1	1	2	1	0	-11	-1	x	x
CCC(C)NC(=O)c1cc(-c2cccs2)nc2ccccc12 (centres undefined)	-2	94*	0	0	2	21	101*	92*
Cc1c(NC(=O)N(C)c2ccccc2)c(=O)n(-c2ccccc2)n1C	-9	1	-3	1	3	8	x	x
COc1ccc(C2CC(c3cccc(Br)c3)=NN2c2ccc(S(N)(=O)=O)cc2)cc1 (centres undefined)	x	102*	x	x	x	15	42*	31*
COc1cc2c(cc1OC)C(c1c(Cl)cccc1Cl)=NCC2	x	0	x	x	x	x	x	x
COCC(C)NC(=O)c1ccc2nc(-c3ccccc3)c(-c3ccccc3)nc2c1 (centres undefined)	24	42*	0	0	-4	18	52*	49*
CCC(C)(C)N(C(=O)CCC(=O)Nc1cc(C)on1)C(C(=O)NC(C)(C)C)c1ccc(OC)cc1 (centres undefined)	-5	0	-1	0	0	-4	x	x
CC1=C(C(=O)N2CCOCC2)CC(CC(=O)NC2CCCCC2)C(=O)N1Cc1ccccc1 (centres undefined)	x	0	x	x	x	9	x	x
N#Cc1c(F)cccc1N1CCC(C#N)CC1	15	31*	-3	-1	3	6	154*	115*
c1ccc(-n2cc(CN3CCC(N4CCOCC4)CC3)c(-c3ccc4c(c3)OCO4)n2)cc1	-3	36*	-1	0	1	11	55*	66*
COCCCn1c(C(=O)N2CCOCC2)cc2c(=O)n3cccc(C)c3nc21	3	72*	-1	-1	3	18	55*	43*
CCOC(=O)C1=CN(CC)S(=O)(=O)NC1CC (centres undefined)	x	2	x	x	x	-4	x	x
O=C(CCl)N(O)c1ccc(C=Cc2ccccc2)cc1	x	-1	x	x	x	15	x	x
CCCCNC(=O)CCC(=O)Nc1ccc2nc(N3CCCCC3)cc(C)c2c1	-3	78*	-2	2	5	5	+	145*
CCN(CC)C(=O)c1ccc2nc([C@@H]3O[C@H](CO)[C@H](O)[C@H](O)[C@H]3O)[nH]c2c1	x	-2	x	x	x	-2	x	x
O=C(CCCCCN1C(=O)c2cccc3cccc(c23)C1=O)NCc1cccnc1	-12	10	0	0	3	15	x	x
CCCNC(=O)C1(C)CCCN(C(=O)c2ccc(F)cc2Cl)C1 (centres undefined)	x	-1	x	x	x	1	x	x
CCOC(=O)C1=C(C)NC(=NC)SC1c1ccccc1 (centres undefined)	7	4	-2	1	12	8	x	x
CCCSc1nc(C)c2cc(C)cc(C)c2n1	0	6	5	0	-5	-6	x	x
CCCCCc1c(C)[nH]c2nc3ccccc3n2c1=O	1	1	1	1	-5	1	x	x
O=C(Nc1nc2ccccc2n1Cc1ccc(Cl)cc1)c1ccco1	20	3	1	-1	1	22	x	x
COc1ccc(Cl)cc1C(=O)OCC(=O)NCCNC(=O)COC(=O)c1cc(Cl)ccc1OC	-13	2	-3	3	4	2	x	x
Brc1ccc2c(c1)OCCOCCOCCOCCOCCO2	15	-3	0	4	-2	-5	x	x
O=C(NCc1ccc2c(c1)OCO2)c1ccccc1Cl	4	0	-1	-2	5	9	x	x
O=C(NC1CC1)c1cccc(NC(=O)C2CCN(S(=O)(=O)c3ccccc3C(F)(F)F)CC2)c1	x	2	x	x	x	10	x	x
SMILES	Mtb bLac sens	FBA Mtb inh	Mtb UGM inh	RecA intein inh	Rv3671c protease	GDH-TPI counter-1	Mtb FBA confirm	GDH-TPI counter-2
CC1(C(=O)NS(=O)(=O)c2ccc(Cl)cc2)CCN1C(=O)C1CC1 (centres undefined)	x	3	x	x	x	11	x	x
Cc1cccc(NC(=O)CSc2nc(=O)n(CCCN3CCOCC3)c3c2CCCC3)c1	-12	-2	-2	-1	-4	5	x	x
CCCCc1cc(=O)oc2cc(OCc3nn[nH]n3)ccc12	-10	35*	5	-3	5	19	6	-1
N#Cc1nc(-c2ccccc2F)oc1NCCc1ccccn1	-7	15	-2	2	-2	20	x	x
COc1cc(/C=C/C(=O)Nc2ccncc2)cc(OC)c1OC	10	38*	-2	-3	3	17	74*	66*
CCC(C)NC(=O)c1c(N)n(CCCOC)c2nc3ccccc3nc12 (centres undefined)	22	94*	-2	i	-32	4	+	+
Cc1ccc(NC(=O)COC(=O)c2cccc(C)c2[N+](=O)[O-])cc1S(=O)(=O)N1CCCCC1	2	3	0	x	-121	4	x	x
CC1CCN(C(=O)C(=O)Nc2sc3c(c2C(N)=O)CC(C)(C)OC3)CC1	-1	0	0	1	-2	13	x	x
O=C(O)CSc1cccc2cccnc12	-1	27*!	-1	-2	-5	-1	8	10*
COC(=O)C1(C)Nc2ccccc2C(=O)N1c1ccccc1OC (centres undefined)	5	29*	-4	1	1	9	86*	56*
O=C1CCC(C(=O)OCc2cc(=O)oc3ccc4ccccc4c23)=NN1	2	31*	-2	-2	0	22	91*	62*
Cc1ccc(S(=O)(=O)Nc2ccc(NC(=O)c3cccnc3)cc2)cc1	-3	1	0	1	3	2	x	x
CCOC(=O)C1CCCN(C(=O)c2cc3ccccc3cc2OC)C1 (centres undefined)	x	5	x	x	x	14	x	x
N#Cc1cnc2ncnn2c1-c1ccccc1	-1	-2	0	0	-1	4	x	x
